MBD2 DNA inh – inhibitors of MBD2 binding to methylated DNA, primary screen, biochemical, TR-FRET, DNA-binding domain, human; Methyl-CpG-binding domain protein 2 (Homo sapiens), Q9UBB5; MBD2 binding to methylated oligonucleotide; inhibition, % at 4.4 µM; 370,000 compounds, 0.31% hits; AID 686964, 2013; in the data active means inhibition above about 13%
LEDGF integ inh – blockers of LEDGF/p75-dependent integrase strand transfer – biochemical, TR-FRET, high throughput, primary screen; TR-FRET IN-LEDGF/p75 DNA integration, Eu/Cy5; inhibition, % at 3.7 µM; 370,000 compounds, 0.64% hits; AID 743269, 2014;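 active means inhibition above the screen-wide mean plus 3 SD, cut at about 13% in these data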;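 further: signal is the Cy5 over europium emission ratio at 671 and 618 nm; 0% = plate median of compound wells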
PLC-beta3 inh – human PLC-beta3 inhibitors, primary screen, biochemical, fluorescence | Purified PLC-beta3, fluorogenic substrate | inhibition, % at 12.2 µM | 370,000 compounds, 0.18% hits | AID 720704, 2013; in the data active means inhibition above about 11%;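 further: 0% = median of compound wells on plate and 100% = full blocker control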
PLC-gamma1 inh – PLC-gamma1 enzyme inhibitors, primary screen, biochemical, fluorescence, purified enzyme; 370,000 compounds, 0.84% hits; inhibition, % at 12.2 µM; fluorogenic substrate; AID 720700, 2013; 1-phosphatidylinositol 4,5-bisphosphate phosphodiesterase gamma-1 (Homo sapiens), P19174; in the data active means inhibition above about 9.5%
UHRF1 MBD2 ctr – UHRF1 methylated DNA binding inhibitors, primary screen, counter-screen for MBD2 inhibitor project, biochemical, TR-FRET, human UHRF1, single concentration; 370,000 compounds, 0.75% hits; E3 ubiquitin-protein ligase UHRF1 (Homo sapiens), Q96T88; inhibition, % at 4.4 µM; UHRF1 binding to methylated oligo; in the data active means inhibition above about 21%;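 further: UHRF1 SRA domain binding a hemimethylated CpG hairpin DNA probe; 0% = median of test compound wells and 100% = reference inhibitor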
IN multimer up – HIV-1 IN multimer formation enhancers, counter-screen for LEDGF/p75 integration inhibitor project, biochemical, TR-FRET; 2,000 compounds, 17% hits; TR-FRET HIV-1 integrase multimerization; activation, % at 7.7 µM; shares compounds with LEDGF integ inh; AID 1053131, 2014; in the data active means activation above about 8.9%
TRFRET interf – TR-FRET optical interference artefacts, confirmation, artefact control for LEDGF/p75-dependent integration inhibitor project, biochemical, HIV-1 IN multimerization. inhibition, % at 7.7 µM. TR-FRET optical interference counterscreen. shares compounds with LEDGF integ inh. 2,000 tested, under 10 active. AID 1053135, 2014;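 active means inhibition above the mean over all tested compounds plus 3 SD, which no compound reached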;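 further: 0% = integrase with antibodies and DMSO and 100% = antibodies without integrase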
LEDGF integ conf – inhibitors of HIV-1 IN-LEDGF/p75 DNA integration, confirmation, biochemical, TR-FRET; 2,000 compounds, 36% hits; TR-FRET LEDGF/p75-dependent HIV-1 integration; shares compounds with LEDGF integ inh; AID 1053136, 2014; inhibition, % at 3.7 µM; in the data active means inhibition above about 14%
Numbers without * were called inactive; x = no result shown. Rows were chosen to be rich in hits. Some 2.3% of all compounds tested hit in one or more screens of this group.

SMILES	MBD2 DNA inh	LEDGF integ inh	PLC-beta3 inh	PLC-gamma1 inh	UHRF1 MBD2 ctr	IN multimer up	TRFRET interf	LEDGF integ conf
Cc1nn(S(=O)(=O)c2ccccc2)c(C)c1Sc1ccc([N+](=O)[O-])cc1	0	1	2	1	-2	x	x	x
O=C(CCc1ccccc1)N1CCN(C(=O)CCc2ccccc2)CC1	-2	-3	-3	0	-1	x	x	x
C[C@H]1[C@@H](OC(=O)NCc2cccc(C(F)(F)F)c2)CC[C@@]23CCCN2C(=O)CCC[C@@H]13	1	0	5	4	-1	x	x	x
Cc1ccccc1OCCCN1CCOCC1	6	29*	-6	0	5	1	-4	-10
O=C(NCCN1CCCC1)C1CC(=O)N(C2CCCCC2)C1 (centres undefined)	-8	26*	-1	-1	0	-1	3	-4
CCOC(=O)[C@]12CCCC=C1N(Cc1ccc(OC)cc1)C(=O)[C@@H]2CC(=O)N1CCN(C(=O)C2CC2)CC1	-3	1	1	-1	1	x	x	x
CCCCn1c(NC(=O)c2ccccc2)nc2ccccc21	0	26*	-33	-20	-6	-1	7	25*
CSc1ncccc1C(=O)N1CCCC(C(=O)c2ccc3ccccc3c2)C1 (centres undefined)	5	15*	-6	1	11	0	1	4
Cc1ccc(CN2CCN(C(=O)c3ccncc3)CC2)cc1	-2	75*	1	3	1	0	-1	4
O=C(CCNc1n[nH]c(=O)[nH]c1=O)N1CCCCC1	1	2	5	1	3	x	x	x
COC(=O)[C@H](C(C)C)N(CCCc1cn(CC2CCCCC2)nn1)S(=O)(=O)c1ccccc1Br	1	-3	-1	0	-1	x	x	x
CC(C)CSc1ncccc1-c1nc2ccccc2[nH]1	3	-2	-8	-2	0	x	x	x
Cc1cc(/C=N/O)c(C)n1-c1ccc(Br)cc1	1	18*	-3	-4	-2	0	2	-5
c1cc2c(cc1Cn1cnnn1)OCO2	1	-1	0	-5	1	x	x	x
COC(=O)C[C@@H]1C[C@H]2c3cc(NC(=O)CC4CC4)ccc3O[C@H]2[C@@H](CO)O1	3	-2	-3	-3	1	x	x	x
COc1ccc2c3c(ccc2c1)C(=O)/C(=C/O)CC3	4	17*	-141	-105	4	5	-17	27*
O=C(Cc1ccccc1)NC1CCCc2c1cnn2-c1ccc(F)cc1F (centres undefined)	-1	-6	-1	3	7	x	x	x
Cc1cc(C)cc(N(CC(=O)NC2CCC(C)CC2)S(=O)(=O)c2ccccc2)c1 (centres undefined)	1	-2	-4	-1	2	x	x	x
C=CCn1c(NC(=O)c2ccccc2)nc2ccccc21	4	15*	-12	-6	72*	-4	19	14*
O=C1c2oc3ccccc3c(=O)c2C(c2cccc(O)c2)N1CCCN1CCOCC1 (centres undefined)	-4	4	-16	-15	-1	x	x	x
CC(=O)Nc1ccc(S(=O)(=O)NCCC(=O)OC(C)C(=O)NC2(C#N)CCCCC2)cc1 (centres undefined)	1	67*	-3	-1	0	-1	3	-8
CCn1cc(C(=O)N2CCN(Cc3ccc(C)cc3)CC2)c(=O)c2ccc(C)nc21	-1	-1	-8	-6	-1	x	x	x
COc1ccccc1C=NN=C(NN=Cc1ccccc1OC)NN=Cc1ccccc1OC	-2	32*	6	9	4	4	-13	-7
CCCCc1cc(=O)oc2cc(OC3CCCCC3=O)ccc12 (centres undefined)	-6	18*	-5	-2	0	0	-1	-7
O=Cc1ccc(O)cc1O	-2	0	-4	-1	1	x	x	x
SMILES	MBD2 DNA inh	LEDGF integ inh	PLC-beta3 inh	PLC-gamma1 inh	UHRF1 MBD2 ctr	IN multimer up	TRFRET interf	LEDGF integ conf
Cc1noc(/C=C/N(C)C)c1S(=O)(=O)N1CCCC(C(=O)Nc2ccc3c(c2)OCO3)C1 (centres undefined)	1	15*	-8	-5	0	-1	6	-4
COP(=O)(O)C(Cc1ccccc1)NC(=O)OCc1ccccc1 (centres undefined)	0	3	0	2	1	x	x	x
C=CCN(CC=C)C(=S)NC(=O)c1ccc(-c2ccccc2)cc1	2	23*	-5	2	-5	0	0	17*
Cc1ccccc1-c1cccc2c3c([nH]c12)[C@@H]1C[C@H]2[C@@H](CN1CC3)[C@H](C)ON2C	5	-2	-115	-82	2	x	x	x
CCCCCCCCCSc1n[nH]c(N)n1	-5	46*	-10	4	0	-1	2	-4
COc1ccccc1NC(=O)OCCN1CCCC12CCC(c1ccccc1)CC2 (centres undefined)	-5	-3	-1	-2	-1	x	x	x
COC(=O)[C@]12C[C@H](CC(=O)NCc3cccc(C(F)(F)F)c3)C(=O)N(CCC3=CCCCC3)C1=C[C@H](C1CCCC1)O[C@@H]2C	-3	-1	1	0	-1	x	x	x
CCOC(=O)c1c2ccc(OCC(=O)N/N=C/c3ccc(Cl)cc3)cc2n2ccccc12	10	14*	-124	-103	10	-2	12	6
Nn1cnnc1N/N=C/c1cc(Br)cc(Br)c1O	4	44*	-3	3	4	1	-2	-16
Cc1ccc(-c2c(C(=O)O)c(C(=O)O)c3n2CSC3)cc1	-4	14*	-24	-10	2	0	-1	-5
O=C(c1cc(C2CC2)on1)N(C1CCCCC1)C1CCOCC1	3	-1	-4	-2	2	x	x	x
O=C1/C(=C\c2ccco2)SC(=S)N1c1ccccc1	5	21*	-6	-1	14	3	-17	21*
Cc1cc(C)c(OC2(c3ccccc3)OC(=O)c3ccccc32)c(C)c1 (centres undefined)	-2	31*	-3	-2	-1	3	-9	-5
COc1ccc(S(=O)(=O)N2CCN(C3CCCCCCC3)CC2)cc1	3	2	2	1	2	x	x	x
CN1[C@H](Cc2ccccc2)COc2cccc(N3CCCC3)c2S1(=O)=O	4	-1	-5	-3	-2	x	x	x
C/C(=C\C(=O)c1ccccc1)Nc1ccc(O)cc1	-6	20*	-30	-24	1	3	-14	0

Screens deposited in PubChem by The Scripps Research Institute Molecular Screening Center.
